Inconclusive results are not listed. Values without a mark were called inactive. Active and inactive are the calls of the source. Calls follow the shape of the dose curve; as a rule, active = well fitted cell-killing curve with a large enough effect; inconclusive = small, poorly fitted or top-dose-only effect; inactive = flat fitted curve, though single readings scatter.
assay: Cell Viability - LYMP2-011 (AID 969); details: LYMP2-011 lymphoblastoid cells viability; series mostly up to 92.2 µM; viability change, negative = cytotoxic: at the top concentration; also: nearly all actives have a fitted effect of over 60% in size;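 as to viability change, negative = cytotoxic: 0% = DMSO only and full inhibition = 92 µM tetraoctylammonium bromide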
How it was run: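 Acute toxicity is scored as a concentration-dependent drop in intracellular ATP of a human lymphoblastoid line after 24 hr treatment. Values are AC50s modeled with the Hill equation.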
Potency is read from the fitted curve at half-maximal effect.

| SMILES | viability change, negative = cytotoxic | Potency |
| --- | --- | --- |
| O=C(O)C(Br)Br | -13% | – |
| Nc1ccc(Cc2ccc(N)c(Cl)c2)cc1Cl | -5.4% | – |
| Brc1ccc(Oc2ccc(Br)cc2Br)c(Br)c1 | -2.31% | – |
| O=[N+]([O-])c1c(Cl)c(Cl)c(Cl)c(Cl)c1Cl | 1.03% | – |
| CN1CSC(=S)N(C)C1 | – | 39.8 µM (active) |
| ClCC(Cl)Cl | 2.38% | – |
| CC(C)Br | -2.12% | – |
| O=[N+]([O-])c1ccc(O)c([N+](=O)[O-])c1 | -4.38% | – |
| CC(C)[N+](=O)[O-] | 3.6% | – |
| CCCC[N+](=O)[O-] | -1.69% | – |
| Cc1cc(-c2cc(C)c(N)c(C)c2)cc(C)c1N | 0.183% | – |
| Nc1cc(Cl)ccc1O | -18.3% | – |
| CCCCC(CC)COC(=O)c1ccc(C(=O)OCC(CC)CCCC)c(C(=O)OCC(CC)CCCC)c1 (stereo not given) | -15.4% | – |
| O=C(O)C(Br)CBr (stereo not given) | -9.36% | – |
| Nc1c(Br)cc([N+](=O)[O-])cc1[N+](=O)[O-] | -20.3% | – |
| O=C(O)C(Cl)Br (stereo not given) | -0.124% | – |
| COP(=S)(OC)SCn1nnc2ccccc2c1=O | 2.67% | – |
| Nc1ccc([N+](=O)[O-])cc1N | -9.35% | – |
| O=C(O)c1cccc(Cl)c1 | -0.831% | – |
| Cc1cc(N=Nc2ccccc2C)ccc1N | -18.3% | – |
| OCCCCO | 0.705% | – |
| O=[N+]([O-])c1cc(Cl)c(Cl)c(Cl)c1 | -9.31% | – |
| CC(C)(COCC1CO1)COCC1CO1 (stereo not given) | -12.8% | – |
| Cc1ccc2c(c1N)C(=O)c1ccccc1C2=O | -19.8% | – |
| COc1ccccc1N | 3.05% | – |
| CC(C)(C)OOC(=O)c1ccccc1 | -8.88% | – |
| c1ccc(N=NNc2ccccc2)cc1 | -9.72% | – |
| COC(C)(C)C | -1.79% | – |
| O=[N+]([O-])/C=C/c1ccccc1 | – | 50.1 µM (active) |

assay: Cell Viability - LYMP2-013 (AID 970); details: LYMP2-013 lymphoblastoid cells viability; series mostly up to 92.2 µM; activity change, negative = cytotoxic: at the top concentration;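 also: cells exposed to compound for 24 h at 37 °C; nearly all actives have a fitted effect of over 55% in size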;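 as to activity change, negative = cytotoxic: 0% = DMSO only and full inhibition = tetraoctylammonium bromide control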
How it was run: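 Acute toxicity was measured in human lymphoblastoid cells (2500/well) exposed to compound titrations for 24 hr, with ATP luminescence (CellTiter-Glo) as read-out and AC50 fitted by Hill equation.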

| SMILES | activity change, negative = cytotoxic | Potency |
| --- | --- | --- |
| O=C(O)C(Br)Br | -9.28% | – |
| Cc1ccc(OP(=O)(Oc2ccc(C)cc2)Oc2ccc(C)cc2)cc1 | -9.25% | – |
| Oc1c(Cl)c(Cl)cc(Cl)c1Cl | -3.74% | – |
| Nc1ccc(Cc2ccc(N)c(Cl)c2)cc1Cl | 6.24% | – |
| Brc1ccc(Oc2ccc(Br)cc2Br)c(Br)c1 | -9.31% | – |
| O=[N+]([O-])c1c(Cl)c(Cl)c(Cl)c(Cl)c1Cl | 2.54% | – |
| CN1CSC(=S)N(C)C1 | – | 39.8 µM (active) |
| ClCC(Cl)Cl | 0.948% | – |
| CC(C)Br | -4.36% | – |
| O=[N+]([O-])c1ccc(O)c([N+](=O)[O-])c1 | 0.892% | – |
| CC(C)[N+](=O)[O-] | -1.2% | – |
| CCCC[N+](=O)[O-] | -17.5% | – |
| Cc1cc(-c2cc(C)c(N)c(C)c2)cc(C)c1N | -3.76% | – |
| Nc1cc(Cl)ccc1O | -25.3% | – |
| CCN(N=O)C(N)=O | -0.947% | – |
| N#CC(Cl)(Cl)Cl | -3.76% | – |
| CCCCC(CC)COC(=O)c1ccc(C(=O)OCC(CC)CCCC)c(C(=O)OCC(CC)CCCC)c1 (stereo not given) | -6.34% | – |
| O=C(O)C(Br)CBr (stereo not given) | -19.2% | – |

| SMILES | activity change, negative = cytotoxic | Potency |
| --- | --- | --- |
| Nc1c(Br)cc([N+](=O)[O-])cc1[N+](=O)[O-] | -11.5% | – |
| Cc1cc(C)cc(OP(=O)(Oc2cc(C)cc(C)c2)Oc2cc(C)cc(C)c2)c1 | -26.8% | – |
| O=C(O)C(Cl)Br (stereo not given) | 4.65% | – |
| COP(=S)(OC)SCn1nnc2ccccc2c1=O | -2.78% | – |
| Nc1ccc([N+](=O)[O-])cc1N | -12.1% | – |
| O=C(O)c1cccc(Cl)c1 | -1.11% | – |
| Cc1cc(N=Nc2ccccc2C)ccc1N | -7.26% | – |
| OCCCCO | -3.97% | – |
| O=[N+]([O-])c1cc(Cl)c(Cl)c(Cl)c1 | -11.2% | – |
| CC(C)(COCC1CO1)COCC1CO1 (stereo not given) | -4.18% | – |
| Cc1ccc2c(c1N)C(=O)c1ccccc1C2=O | -19.4% | – |
| COc1ccccc1N | 1.8% | – |
| CC(C)(C)OOC(=O)c1ccccc1 | -7.47% | – |
| c1ccc(N=NNc2ccccc2)cc1 | -9.33% | – |
| COC(C)(C)C | -4.28% | – |
| C(CCOCC1CO1)COCC1CO1 (stereo not given) | -13.4% | – |
| CN(C)c1ccc(N)cc1 | – | 79.4 µM (active) |
| O=[N+]([O-])/C=C/c1ccccc1 | – | 50.1 µM (active) |

Reference: PubChem BioAssay (NCATS)
